In all, about 320,000 compounds went through this assay and about 22,000 (6.9%) were called active. Where a call stands in place of a potency, no number is given. Another 27% or so got no clear call; they are omitted. The sample as a whole holds a higher share of actives than the screen did. Unmarked numbers belong to inactive results. Calls follow the shape of the dose curve; as a rule, active = well fitted inhibition curve with a large enough effect; inconclusive = small, poorly fitted or top-dose-only effect, or another doubt; inactive = no such curve, though single readings can be large or run the other way.
Assay: Primary qHTS for delayed death inhibitors of the malarial parasite plastid, 96 hour incubation
Conditions: P. falciparum luciferase reporter growth; series mostly up to 28.7 µM
Outline: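 Readout is luminescence from an integrated firefly luciferase in P. falciparum. Red cells, 2% hematocrit and 0.05% parasitemia final, were cultured with compound through two parasite generations (96 hours) at 37 C, 5% CO2.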
With `N#Cc1cccc(NC(=O)CN2CCCCCC2)c1` the Potency was “inactive”. With `COc1ccc(CC(=O)Nc2cc(S(=O)(=O)N3CCCCC3)ccc2N2CCN(C)CC2)cc1` the Potency was 6.57 µM (active). With `COc1cc(OC)c(-n2c(C)cc(C=O)c2C)cc1Cl` the Potency was 13.1 µM (active). In the case of `O=C1c2oc3ccc(Br)cc3c(=O)c2C(c2cccc(F)c2)N1CCO` (stereo not given), the Potency is reported as “inactive”. For `Cc1csc(=O)n1CCC(=O)OCC(=O)NNC(=O)c1ccc(Br)cc1`, the Potency was “inactive”. For `CC1(c2ccc(Cl)cc2)NC(=O)N(CC(=O)c2ccc3c(c2)OCO3)C1=O` (stereo not given), the Potency was “inactive”. For `CN(Cc1ccc(F)cc1Cl)S(=O)(=O)c1cccs1`, the Potency was “inactive”. In the case of `CC1(C)O[C@@H]2[C@H](O1)[C@@H](COS(=O)(=O)O)O[C@H]2n1ccc(=O)[nH]c1=O`, the Potency is reported as “inactive”. In the case of `FC(F)(F)c1nc2ccccc2nc1N/N=C/c1ccc(Cl)cc1`, the Potency is reported as “inactive”. With `CC(CCc1ccccc1)NC(=O)COC(=O)c1ccc(F)cc1` (stereo not given) the Potency was “inactive”. For `O=C(COC(=O)c1ccc(Cl)nc1)NCc1cccs1`, the Potency was 2.33 µM (active). With `CCN1CCCC1CNC(=O)c1cc2cc(OC)c(OC)cc2[nH]1` (stereo not given) the Potency was “inactive”. With `COc1cc(OC)c2ccc(=O)oc2c1C(CCN1CCN(c2ccccc2)CC1)c1ccc2c(c1)OCO2` (stereo not given) the Potency was 9.28 µM (active). With `Cc1cccc([C@@H]2[C@@H]3C(=O)N(Cc4ccccc4)C(=O)[C@@H]3[C@]3(Cc4ccc(Cl)cc4)C(=O)N(c4cccc(Cl)c4)C(=O)N23)c1` the Potency was “inactive”. For `O=c1oc2ccccc2c(CNc2ccccc2)c1[N+](=O)[O-]`, the Potency was “inactive”. For `COc1cc(NC(=O)C2=CC(c3ccco3)=NS(=O)(=O)N2C)cc(OC)c1OC`, the Potency was “inactive”. In the case of `CCOC(=O)C1CCCN(C(=O)CN(c2ccc(OC)cc2)S(=O)(=O)c2c(C)noc2C)C1` (stereo not given), the Potency is reported as “inactive”. For `COc1ccc(OC)c(C(O)c2nc3ccccc3n2C)c1` (stereo not given), the Potency was “inactive”. With `COc1cc(OC)cc(C(=O)NCC(=O)N2CCCCCCC2)c1` the Potency was “inactive”. For `CCc1cccc(C)c1N(C(=O)Cn1c(CO)nc2ccccc21)C(C)COC` (stereo not given), the Potency was “inactive”. With `CCN(CC)c1ccc(/C=N/NC(=O)CNC(=O)c2cccnc2)cc1` the Potency was “inactive”. For `COc1ccc(CN2CCCC(C(=O)N3CCCCC3)C2)cc1` (stereo not given), the Potency was “inactive”. For `CCOC(=O)N1CCN(C(=S)Nc2ccc(C)cc2C)CC1`, the Potency was “inactive”. With `COc1ccc(/C=N/n2nnnc2N)cc1OC` the Potency was “inactive”. For `CC1=C(C(=O)OC2CCCCC2)C(c2ccccc2F)NC(=O)N1` (stereo not given), the Potency was “inactive”. In the case of `CCOc1ccc(N(CC(=O)Nc2ccccc2F)S(=O)(=O)c2c(C)[nH]c(=O)[nH]c2=O)cc1`, the Potency is reported as “inactive”. For `CCOC(=O)C1=C(CN2CCc3ccccc32)NC(=O)NC1c1ccc(Cl)cc1` (stereo not given), the Potency was 2.08 µM (active). For `COC(=O)C(C)n1cnc2c(nnn2-c2ccc(F)cc2)c1=O` (stereo not given), the Potency was “inactive”. For `O=C(CC1N=C2c3ccccc3N=C(SCc3ccccc3Cl)N2C1=O)NCc1ccco1` (stereo not given), the Potency was “inactive”. In the case of `COc1ccccc1N1CCN(C(=O)CCS(=O)(=O)c2ccc3c(c2)NC(=O)C(C)S3)CC1` (stereo not given), the Potency is reported as “inactive”. For `Cc1ccc(-c2noc(C3CCCN(C(=O)c4cccc(Cl)c4)C3)n2)o1` (stereo not given), the Potency was “inactive”. With `O=c1c(-c2ccccc2)coc2c(CN3CCOCC3)c(O)ccc12` the Potency was “inactive”. With `O=C(C1=C[C@H](c2coc3ccccc3c2=O)C[C@H](OCc2ccc(CO)cc2)O1)N1CCN(Cc2ccccc2)CC1` the Potency was 5.86 µM (active). With `CCOC(=O)c1ccc(NC(=O)c2nc[nH]c2C(=O)N[C@@H](CCCCNC(=O)OC(C)(C)C)C(=O)OC(C)(C)C)cc1` the Potency was 5.86 µM (active). For `O=C(c1cccnc1NCc1ccccc1)N1CCOCC1`, the Potency was “inactive”. In the case of `CCN1c2nc3c(C)cccn3c(=O)c2CC2(C(=O)N(C)C(=O)N(C)C2=O)C1C` (stereo not given), the Potency is reported as 3.29 µM (active). For `CSc1ncccc1C(=O)Nc1ccc2c(c1)OCO2`, the Potency was “inactive”. In the case of `CCOC(=O)c1c(NC(=O)Cn2nc(C(F)(F)F)cc2C)sc2c1CCC2`, the Potency is reported as “inactive”. In the case of `CC1CC(=O)N(CC(=O)Nc2cccc(Cl)c2)c2ccccc2S1(=O)=O` (stereo not given), the Potency is reported as “inactive”. In the case of `CCc1ccc2c(c1)C(c1ccc([N+](=O)[O-])cc1)=NNC(c1ccccc1)=N2`, the Potency is reported as “inactive”. For `COc1ccc2cc(C(=O)NCC3CCCO3)[nH]c2c1` (stereo not given), the Potency was “inactive”. In the case of `COc1ccc(NC(=O)CN(C)CC(=O)Nc2cccc(C(F)(F)F)c2)cc1`, the Potency is reported as “inactive”. With `CCOC(=O)N1CCN(CC(=O)Nc2ccc(F)cc2)CC1` the Potency was “inactive”. With `CN(C)C(=O)COC(=O)c1cccc(S(=O)(=O)N2CC3(C)CC2CC(C)(C)C3)c1` (stereo not given) the Potency was “inactive”. With `CCCCN(C)C(=O)c1ccc2c(c1)N(CC)C(=O)c1ccccc1S2(=O)=O` the Potency was 10.4 µM (active). For `COC(=O)CSc1nnc(NC(=O)CCc2ccccc2)s1`, the Potency was “inactive”. For `O=C(/C=C/c1ccc(Cl)c([N+](=O)[O-])c1)c1ccc(O)cc1`, the Potency was 9.28 µM (active). With `CCN1CCN(C(=O)c2ccc(CN(c3ccc(C)c(C)c3)S(C)(=O)=O)cc2)CC1` the Potency was 10.4 µM (active). In the case of `O=C(c1ccc(NS(=O)(=O)c2ccc3[nH]c(=O)[nH]c3c2)cc1)N1CCCCC1`, the Potency is reported as “inactive”. For `O=C(COC(=O)c1ccc(O)cc1O)NNC(=O)c1cccs1`, the Potency was “inactive”. In the case of `O=C(CSc1ccc(-c2ccco2)nn1)NCc1ccc2c(c1)OCO2`, the Potency is reported as “inactive”. With `COCCn1c(C)cc(C(=O)COC(=O)CNC(=O)c2ccco2)c1C` the Potency was “inactive”. Compound `Clc1cccc(-c2nc(NCC3CCCO3)c3ccccc3n2)c1` (stereo not given) has an activity change, negative = inhibition of 37.3% [at 5.75 µM]. With `O=C(Nc1ccc(Cl)cc1)Nc1nnc(/C=C/c2ccccc2)s1` the Potency was 13.1 µM (active). With `CN1CCN(C2=NCCO2)CC1` the Potency was “inactive”. In the case of `Cc1c(-c2nn(C)c(=O)c3ccccc23)oc2ccc(F)cc2c1=O`, the Potency is reported as 4.15 µM (active). For `Cc1ccc(C)c(N2CCN(C(=O)CCCCn3c(=O)[nH]c4ccccc4c3=O)CC2)c1`, the Potency was “inactive”. With `O=c1oc2c(CN3CCCCC3)c(O)ccc2c2c1CCCCC2` the Potency was 10.4 µM (active). In the case of `CCOC(=O)c1[nH]cnc1C(=O)Nc1ccccc1C`, the Potency is reported as “inactive”. For `CC(=O)Nc1nc2ccccc2n1Cc1ccc(C)cc1`, the Potency was “inactive”. For `Cc1cc(C)cc(N(CC(=O)NC2CCCC2)C(=O)CCC(=O)Nc2cc(C)on2)c1`, the Potency was “inactive”. In the case of `CC(=O)c1c(C)[nH]c(=S)c(C#N)c1-c1ccc(F)cc1`, the Potency is reported as “inactive”. In the case of `CCOc1ccc(CN2CCN(CCCc3ccccc3)C(CCO)C2)cc1` (stereo not given), the Potency is reported as “inactive”. For `CCCCOc1ccc(-c2nnc(-c3ccco3)o2)cc1`, the Potency was “inactive”. For `COC(=O)c1sccc1NC(=O)c1ccc(Cl)cc1`, the Potency was “inactive”. For `Cc1cccc(NC(=O)CCn2c(=O)oc3ccccc32)c1`, the Potency was “inactive”. With `Cc1ccccc1CC1(CO)CCCN(Cc2ccc3c(c2)OCCO3)C1` (stereo not given) the Potency was 14.7 µM (active). With `CCN(C(=O)c1cc([N+](=O)[O-])ccc1NCc1cccnc1)c1ccccc1` the Potency was “inactive”. With `COc1ccc(C(=O)Nc2ccc3c(c2)OCO3)cc1OC` the Potency was “inactive”. In the case of `O=c1c2ccccc2nnn1CSc1nnnn1-c1ccccc1`, the Potency is reported as “inactive”. In the case of `Cc1cccc(-c2ncc(CN3CCC(CO)(CCCc4ccccc4)CC3)cn2)c1`, the Potency is reported as 9.28 µM (active). In the case of `CC(C)(C)c1ccc(NC(=O)COC(=O)CCc2nc3ccccc3c(=O)[nH]2)cc1`, the Potency is reported as “inactive”. In the case of `N#CCCN(C(=O)COC(=O)C1CCN(c2ccc(C(F)(F)F)cn2)CC1)c1ccc(F)cc1`, the Potency is reported as “inactive”. With `COc1ccccc1N1CCN(C(=O)c2ccc(S(=O)(=O)N3CCCCC3)cc2)CC1` the Potency was “inactive”. With `O=C(NCC(=O)N1CCCCCCC1)c1ccccc1Cl` the Potency was “inactive”. For `Cc1ccn(CCC(=O)N2c3ccccc3CC2C)n1` (stereo not given), the Potency was “inactive”. For `COc1cc([N+](=O)[O-])cc([N+](=O)[O-])c1NC(=O)N1CCOCC1`, the Potency was “inactive”. In the case of `CCOC(=O)N1CCN(C(=O)c2ccc(CN(c3ccc(C)c(C)c3)S(C)(=O)=O)cc2)CC1`, the Potency is reported as “inactive”. With `CC(=O)NC(CC(=O)Nc1cccc(S(=O)(=O)N2CCCC2)c1)c1ccccc1` (stereo not given) the Potency was “inactive”. With `O=C(COc1ccc(S(=O)(=O)N2CCCCC2)cc1)NCc1ccccn1` the Potency was “inactive”. In the case of `O=C(Nc1ccc(Br)cc1)c1cc(S(=O)(=O)Nc2ccccn2)ccc1Cl`, the Potency is reported as “inactive”. For `CC(C)C(NS(=O)(=O)c1cccs1)C(=O)Nc1nc(C(C)(C)C)cs1` (stereo not given), the Potency was 13.1 µM (active). In the case of `Cc1c(NC(=O)CSCc2ccccc2)cccc1C(=O)O`, the Potency is reported as 10.4 µM (active). With `COc1ccc(C(=O)C2CCCN(Cc3cccn3-c3ccccn3)C2)c(C)c1` (stereo not given) the Potency was “inactive”. With `COC(=O)c1sc(SC)c(S(=O)(=O)C(C)C)c1N/N=C(\C#N)S(=O)(=O)c1ccccn1` the Potency was “inactive”. For `COc1ccc(NC(=O)CSc2nc(SC)ns2)c(OC)c1`, the Potency was “inactive”. With `COc1ccc([N+](=O)[O-])cc1N(CC(O)CN(CC(C)C)CC(C)C)S(=O)(=O)c1ccc(C)cc1` (stereo not given) the Potency was “inactive”. In the case of `CC(=O)c1c(C)oc2ccc(NS(=O)(=O)c3ccccc3)cc12`, the Potency is reported as “inactive”. For `O=C(Cc1ccc(-c2ccccc2)cc1)NC(c1ccccc1)c1ccccc1`, the Potency was “inactive”. In the case of `Fc1cnc(N2CCOCC2)nc1NCc1ccccc1`, the Potency is reported as 2.94 µM (active). With `Cc1sc2ncn(CC(=O)NCCCC(=O)N(C)Cc3ccccc3)c(=O)c2c1C` the Potency was “inactive”. With `Nc1nnnn1/N=C/c1cccc(Br)c1` the Potency was “inactive”. In the case of `Cc1cc(N2CCN(c3ccccc3)CC2)nc(N2CCOCC2)n1`, the Potency is reported as “inactive”. For `CC(=O)Oc1ccc(-c2cccc(C(=O)N3CCCCC3)c2)cc1`, the Potency was “inactive”. For `CCCCCCC(=O)Nc1nc(C)c(-c2csc(Nc3cc(Cl)ccc3OC)n2)s1`, the Potency was 2.62 µM (active). With `C/C(=N\NC(=O)Cc1ccc(Br)cc1)c1cccnc1` the Potency was “inactive”. For `Cn1cncc1COC(=O)c1ccc(Cl)cc1`, the Potency was “inactive”. In the case of `O=C(NC1CCN(C(=S)NCc2ccco2)CC1)c1ccc(F)cc1`, the Potency is reported as 2.94 µM (active). In the case of `COc1cc(C(=O)NNC(=O)CN2C(=O)NC3(CCCC3)C2=O)cc(OC)c1OC`, the Potency is reported as “inactive”. For `COc1cc(OC)c(-n2cc(-c3ccc(Cl)cc3)[nH]c2=O)cc1Cl`, the Potency was “inactive”. In the case of `O=S(=O)(NCc1ccccc1Br)c1ccccc1Br`, the Potency is reported as “inactive”. In the case of `CC(=O)Nc1ccc(C(=O)/C=C/c2ccc[nH]2)cc1`, the Potency is reported as “inactive”. In the case of `O=C(NCCCn1ccnc1)C1CCCN(S(=O)(=O)c2cc(Cl)ccc2Cl)C1` (stereo not given), the Potency is reported as “inactive”. In the case of `COc1ccc(CNC(=O)COc2cccnc2[N+](=O)[O-])cc1`, the Potency is reported as “inactive”. For `COc1ccc(C2CC(c3ccccc3)=NN2C(=O)c2ccc(Cl)c([N+](=O)[O-])c2)cc1` (stereo not given), the Potency was “inactive”.

From PubChem BioAssay AID504834 (National Center for Advancing Translational Sciences (NCATS), 2011)
Potency is read from the fitted curve at half-maximal effect.
